Hits are enriched below; roughly 2.3% of the tested compounds scored in any of these assays.
C diff growth = blocks growth of Clostridium difficile; Clostridium difficile clinical isolate growth, OD600, 24 h; active compounds read low; growth activity, negative = inhibition, % at 16 µg/mL (by protocol); 86,000 tested, 0.25% active;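 active means mean growth activity at or below -80% and every replicate also at or below -80%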
Pf Dd2 inh = P. falciparum Dd2 growth inhibition; 94,000 tested, 2.3% active; activity change, % at 10 µM; SYBR Green, 72 h; active compounds read low; AID 1159554; in the data active means activity change below about -80%
Numbers stand for hits; . = inactive; ? = inconclusive; / = not tested or not shown; ! = a repeat was not active.

SMILES	C diff growth	Pf Dd2 inh
CCCC(=O)N1CCC2(CC1)CN(C(=O)CN1CCOCC1)[C@H](CO)c1c2c2ccc(OC)cc2n1C	.	.
C[C@H](CO)N1C[C@H](C)[C@@H](CN(C)Cc2ccc(Oc3ccccc3)cc2)Oc2ccc(NC(=O)Cc3cn(C)c4ccccc34)cc2C1=O	.	-84
CCCC(=O)N1CCC2(CC1)CN(Cc1ccc(Cl)cc1)[C@@H](CO)c1[nH]c3cc(OC)ccc3c12	.	-84
O=C(Nc1cccc(Cl)c1)N1[C@@H]2CNC[C@H]1C2c1ccc(/C=C/c2ccccc2)cc1 (stereo partly drawn)	-95!	.
C[C@H](CO)N1C[C@H](C)[C@H](CN(C)Cc2ccc(C(=O)Nc3ccccc3N)cc2)Oc2c(NC(=O)c3ccc(-c4nccs4)cc3)cccc2C1=O	.	-90
C[C@@H]1CN([C@@H](C)CO)S(=O)(=O)c2ccc(C#Cc3ccccc3)cc2O[C@H]1CN(C)C(=O)C1CC1	.	-89.3
COc1ccc2c3c([nH]c2c1)[C@@H](CO)N(C(=O)CN(C)C)CC31CCN(CC2CCCCC2)CC1	.	-87
Cc1noc(C)c1S(=O)(=O)Nc1ccc2c(c1)C(=O)N([C@@H](C)CO)C[C@H](C)[C@H](CN(C)S(=O)(=O)c1ccc(Cl)cc1)OCCCC[C@@H](C)O2	.	.
COc1ccc(C#Cc2ccc3c(c2)O[C@@H](CN(C)S(=O)(=O)c2ccccc2F)[C@@H](C)CN([C@@H](C)CO)S3(=O)=O)cc1	.	-90
C[C@H](CO)N1C[C@H](C)[C@@H](CN(C)C(=O)Nc2cccc3ccccc23)OCCCC[C@H](C)Oc2ccc(NC(=O)Cc3ccccc3)cc2C1=O	.	?
C[C@@H]1CN([C@@H](C)CO)S(=O)(=O)c2ccc(-c3ccccc3)cc2O[C@H]1CN(C)C(=O)Nc1ccccc1F	/	.
C[C@@H]1CCCCO[C@H](CN(C)S(=O)(=O)c2ccc(Cl)cc2)[C@H](C)CN([C@H](C)CO)C(=O)c2cc(NC(=O)Cc3ccccc3)ccc2O1	.	.
COc1ccccc1C#Cc1cnc2c(c1)C(=O)N([C@@H](C)CO)C[C@@H](C)[C@@H](CN(C)C(C)=O)O2	.	.
C[C@@H]1CCCCO[C@H](CN(C)C(=O)Nc2cccc3ccccc23)[C@H](C)CN([C@@H](C)CO)C(=O)c2cc(NC(=O)Nc3ccccc3)ccc2O1	.	.
COc1cccc(C#Cc2ccc3c(c2)O[C@H](CN(C)S(=O)(=O)c2ccccc2F)[C@@H](C)CN([C@@H](C)CO)S3(=O)=O)c1	.	.
COc1ccc(NC(=O)Nc2ccc3c(c2)C(=O)N([C@@H](C)CO)C[C@H](C)[C@H](CN(C)S(=O)(=O)c2ccc(F)cc2)OCCCC[C@@H](C)O3)cc1	.	-85
O=C(Nc1ccccc1)N1CCCCN2[C@H](CO)[C@H](c3ccc(C#Cc4ccccc4)cc3)[C@@H]2C1	.	.
C[C@@H]1CN([C@@H](C)CO)C(=O)c2c(c3ccccc3n2C)-c2ccccc2CO[C@H]1CN(C)C(=O)Nc1ccc(-c2ccccc2)cc1	.	-91
COc1ccc2c3c(n(C)c2c1)[C@H](CO)NCC31CN(Cc2ccc(F)cc2)C1	.	-84.5
C[C@@H]1CCCCO[C@H](CN(C)S(=O)(=O)c2cccs2)[C@H](C)CN([C@H](C)CO)C(=O)c2cc(NS(=O)(=O)c3ccc(Cl)cc3)ccc2O1	.	-87
C[C@H]1CN([C@@H](C)CO)C(=O)c2cccc(NC(=O)c3nc4ccccc4s3)c2O[C@@H]1CN(C)C(=O)Nc1cccc2ccccc12	/	.
COc1ccc2c3c(n(C)c2c1)[C@@H](CO)NCC31CN(Cc2ccc(Cl)cc2)C1	.	.
C[C@@H]1CCCCO[C@H](CN(C)C(=O)Nc2ccc(C(F)(F)F)cc2)[C@@H](C)CN([C@H](C)CO)C(=O)c2cc(NS(=O)(=O)c3ccccc3)ccc2O1	.	.
Cc1noc(C)c1S(=O)(=O)N(C)C[C@H]1OCCCC[C@@H](C)Oc2ccc(NC(=O)CCCCCC(=O)Nc3ccccc3N)cc2C(=O)N([C@@H](C)CO)C[C@@H]1C	.	-81.2
COc1ccccc1CNC(=O)C[C@H]1CC[C@@H]2[C@H](COC[C@H](O)CN2C(=O)Nc2ccc(Cl)cc2)O1	/	.
SMILES	C diff growth	Pf Dd2 inh
C[C@H]1CN([C@@H](C)CO)C(=O)Cc2cc(NC(=O)Nc3cccc4ccccc34)ccc2O[C@H]1CN(C)C	.	.
C[C@@H]1CCCCO[C@@H](CN(C)S(=O)(=O)c2ccc(F)cc2)[C@H](C)CN([C@@H](C)CO)C(=O)c2cc(NC(=O)Nc3cccc4ccccc34)ccc2O1	.	.
C[C@@H]1CN([C@H](C)CO)C(=O)c2cc(C#CCc3ccccc3)cnc2O[C@@H]1CN(C)CC1CCOCC1	.	.
CO[C@@H]1CN(C)C(=O)c2cc(NC(=O)c3cccc(F)c3)ccc2OC[C@H](C)NC[C@@H]1C	/	.
O=C(C[C@H]1C[C@H]2c3cc(NS(=O)(=O)c4ccc(F)cc4)ccc3O[C@H]2[C@@H](CO)O1)NCc1ccc(Cl)cc1	.	.
COc1cccc(-c2ccc3c(c2)[C@H]2[C@H](CCN2C(=O)Cc2ccncc2)[C@H](CO)N3)c1	/	.
C[C@H]1CN([C@@H](C)CO)C(=O)c2cccc(NC(=O)CCCCCC(=O)Nc3ccccc3N)c2O[C@H]1CN(C)Cc1ccc(-c2ccccc2)cc1	.	-85.4
COc1cccc(NC(=O)N2[C@@H]3CNC[C@H]2C3c2ccc(/C=C/c3ccccc3)cc2)c1 (stereo partly drawn)	-98!	.
COc1ccc(S(=O)(=O)N2C[C@@H](O)COC[C@H]3O[C@@H](CC(=O)NCCCN4CCOCC4)CC[C@@H]32)cc1	/	.
C[C@@H]1CN([C@@H](C)CO)C(=O)c2cc(NC(=O)Nc3ccc4c(c3)OCO4)ccc2O[C@@H](C)CCCCO[C@@H]1CN(C)S(=O)(=O)c1ccc(F)cc1	.	.
N#C[C@@H]1[C@@H](c2ccccc2C2=CCCCC2)[C@@H](CO)N1C(=O)c1cccc(F)c1	.	.
C[C@H](CO)N1C[C@H](C)[C@H](CN(C)Cc2ccc(C(=O)Nc3ccccc3N)cc2)Oc2ccc(NC(=O)c3ccncc3)cc2CC1=O	.	.
CNC(=O)C[C@H]1CC[C@H]2[C@H](COc3ccc(NC(=O)Nc4cccc(F)c4)cc3C(=O)N2C)O1	.	.
C[C@@H]1CN([C@@H](C)CO)C(=O)c2cc(NC(=O)Nc3ccccc3)ccc2O[C@@H](C)CCCCO[C@H]1CN(C)C(=O)Nc1cccc2ccccc12	.	.
C[C@@H]1CN([C@@H](C)CO)C(=O)c2cccc(NC(=O)c3ccc(-c4nccs4)cc3)c2O[C@@H]1CN(C)Cc1ccccc1	.	.
COc1ccc(S(=O)(=O)N(C)C[C@H]2Oc3cc(C#CC4CCCCC4)ccc3S(=O)(=O)N([C@@H](C)CO)C[C@H]2C)cc1	/	.
CCCN(C)C[C@H]1OCCCC[C@H](C)Oc2ccc(NS(=O)(=O)c3c(C)noc3C)cc2C(=O)N([C@@H](C)CO)C[C@@H]1C	.	-89
O=C(c1cccnc1)N1C[C@H]2[C@@H](c3ccccc31)[C@H](CO)N2C(=O)Nc1ccc(F)cc1	.	.
CCCN(C)C[C@H]1OCCCC[C@H](C)Oc2ccc(NS(=O)(=O)c3ccc(Cl)cc3)cc2C(=O)N([C@H](C)CO)C[C@H]1C	.	.
COc1cccc(CN2C[C@@H]3N[C@H](C2)C3c2ccc(-c3ccccc3OC)cc2)c1 (stereo partly drawn)	-97!	.
C[C@H](NC(=O)C[C@@H]1CC[C@@H]2[C@H](COC[C@H](O)CN2C(=O)Nc2ccccc2)O1)c1ccccc1	/	.

Source: PubChem BioAssay (Broad Institute)
